Data as given in publication PMC4336329 (PLoS ONE, 2015).
About 14,000 (4.5%) of roughly 310,000 compounds showed an effect of 50% or more. Effects have a minus sign here. What follows is part of a selection rich in strong results, with near analogues and random picks from the rest.

molecular target: human ether-à-go-go-related gene (hERG) potassium channel (human, UniProt Q12809); assay: primary screen, population patch clamp on CHO cells stably expressing hERG; higher = less effect of the substance
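Also: peak tail current of the secondary pulse compared with the same well before compound.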

Chain of human ether-à-go-go-related gene (hERG) potassium channel (Q12809 whole entry, looked up): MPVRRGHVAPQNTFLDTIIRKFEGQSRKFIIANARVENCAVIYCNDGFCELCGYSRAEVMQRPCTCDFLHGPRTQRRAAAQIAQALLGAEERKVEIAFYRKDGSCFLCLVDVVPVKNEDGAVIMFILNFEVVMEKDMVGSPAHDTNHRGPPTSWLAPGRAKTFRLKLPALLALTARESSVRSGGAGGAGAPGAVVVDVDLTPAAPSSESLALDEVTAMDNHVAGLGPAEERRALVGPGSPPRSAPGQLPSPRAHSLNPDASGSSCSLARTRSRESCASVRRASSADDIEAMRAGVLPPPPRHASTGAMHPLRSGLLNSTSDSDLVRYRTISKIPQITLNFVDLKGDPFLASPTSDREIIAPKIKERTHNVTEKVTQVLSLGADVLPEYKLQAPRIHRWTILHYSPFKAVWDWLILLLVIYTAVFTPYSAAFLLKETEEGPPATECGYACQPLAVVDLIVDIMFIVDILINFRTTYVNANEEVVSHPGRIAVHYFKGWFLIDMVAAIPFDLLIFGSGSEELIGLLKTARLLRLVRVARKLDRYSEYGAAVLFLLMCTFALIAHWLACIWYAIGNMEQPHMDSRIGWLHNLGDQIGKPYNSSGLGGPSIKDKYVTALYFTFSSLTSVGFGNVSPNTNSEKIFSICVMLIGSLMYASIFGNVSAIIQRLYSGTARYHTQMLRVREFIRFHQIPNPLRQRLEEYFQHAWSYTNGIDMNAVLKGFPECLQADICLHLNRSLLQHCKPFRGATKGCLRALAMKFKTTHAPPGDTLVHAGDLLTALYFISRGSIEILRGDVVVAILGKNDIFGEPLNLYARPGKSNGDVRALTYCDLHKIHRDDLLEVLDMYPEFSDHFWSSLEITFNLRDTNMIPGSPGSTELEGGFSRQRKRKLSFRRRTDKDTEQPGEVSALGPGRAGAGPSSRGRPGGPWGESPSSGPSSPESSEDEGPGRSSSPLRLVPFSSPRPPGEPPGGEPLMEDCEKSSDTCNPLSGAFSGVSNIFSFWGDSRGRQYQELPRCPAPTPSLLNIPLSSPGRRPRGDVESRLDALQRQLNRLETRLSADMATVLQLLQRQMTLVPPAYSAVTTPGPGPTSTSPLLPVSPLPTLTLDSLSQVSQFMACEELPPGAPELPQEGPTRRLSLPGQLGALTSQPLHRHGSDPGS

SMILES | hERG current change (%, negative = inhibition) at 10uM [%]
O=C1CS/C(=N\N=C\c2ccccc2Cl)N1CC1CC1 | 12.3
COc1ccc(C(=O)CCN2CCN(c3ccccc3F)CC2)cc1.Cl | -71.5
CC(=O)Nc1ccc(NC(=O)C(C)OC(=O)CNC(=O)c2sc3ccccc3c2Cl)cc1 (stereo not shown) | 18.6
CCN(Cc1ccccc1)C(=O)CN1C(=O)COc2ccc(S(=O)(=O)N3CCCCCC3)cc21 | -8.9
CCCn1cc(SCC(=O)NCC2CCCO2)c2ccccc21 (stereo not shown) | 4.17
COCC1CCN(C(=O)C2CCN(c3nc(-c4ccccc4)nc4c3CCC4)CC2)C1 (stereo not shown) | -76.5
CN(Cc1ccccc1)CC1CCCN(CCc2ccccc2F)C1 (stereo not shown) | -49.9
Cc1cc2oc(=O)cc(CN3CCOCC3)c2cc1O | -22.6
COC(=O)[C@@H]1[C@H]2C[C@H]3c4[nH]c5ccccc5c4CCN3C[C@@H]2CC[C@@H]1O | -57.5
O=C1CN(C(=O)/C=C/c2ccc(Cl)cc2Cl)CCN1 | -19.2
CCOC(=O)N1CCN(C(=O)CN(c2cccc(C)c2)S(=O)(=O)c2ccc(C)cc2)CC1 | -39.7
COC(=O)c1cc2sc(Cl)cc2n1Cc1nc(-c2ccccc2)oc1C | 3.5
Cc1ccc2nc(Cl)c(C3CC(c4ccco4)=NN3S(C)(=O)=O)cc2c1 (stereo not shown) | -62.6
O=C(N/N=C/c1cn(CC(=O)N2CCOCC2)c2ccccc12)c1cccnc1 | 16.3
O=C(CSCc1ccccc1)Nc1ccc2c(c1)OCO2 | 7.4
COc1cc(C(=O)N/N=C/c2ccc(OC)c(CN3CCN(c4ccc(F)cc4)CC3)c2)ccc1O | -75.3
CCOc1ncccc1C(=O)OCc1ccc(Cl)cc1 | -20
CCCCNS(=O)(=O)c1ccc(S(=O)(=O)NCc2ccncc2)cc1 | -9.06
Cc1cc(NC(=O)c2ccc(Cl)cc2)n(-c2ccccc2)n1 | -1.41
CCc1cccc(CC)c1NC(=O)CN1C2CCCC1CC(NC(=O)Nc1cccc(OC)c1)C2 (stereo not shown) | -7.7
CC(=O)Nc1sc(C)c(C)c1C(=O)OCC(=O)N(CC(C)C)c1c(N)n(Cc2ccccc2)c(=O)[nH]c1=O | -1.37
O=C(Nc1nc2ccc(S(=O)(=O)N3CCCC3)cc2s1)C1CCCCC1 | 4.81
Cc1ccc(C(C)(C)NC(=O)C2CCC(=O)N(CC3CCCCC3)C2)cc1 (stereo not shown) | 3.82
COc1ccc(C)cc1S(=O)(=O)NCC(c1ccc2c(c1)OCO2)N1CCN(C)CC1 (stereo not shown) | -68.2
C#Cc1ccc(CN2CCN(CCc3ccccc3)C(CCO)C2)cc1 (stereo not shown) | -58.8
